According to PMC5540273 (PLoS ONE, 2017):

Key:
Settings in all cases: concentration: 1 μM, replicates: in singlicate; n = 1
PDPK1 = test system: PDPK1
PFTAIRE2 = test system: PFTAIRE2
PFTK1 = test system: T1, PFTK1
T1 construct: gene CDK14

PHKG1 = test system: PHKG1
PHKG2 = test system: PHKG2
PIK3C2B = test system: PIK3C2B
PIK3C2G = test system: PIK3C2G
PIK3CA = test system: PIK3CA
PIK3CB = test system: PIK3CB
PIK3CD = test system: PIK3CD
PIK3CG = test system: PIK3CG
PIK4CB = test system: T2, PIK4CB
T2 construct: gene PI4KB

PIKFYVE = test system: PIKFYVE
PIM1 = test system: PIM1
PIM2 = test system: PIM2
PIM3 = test system: PIM3
PIP5K1A = test system: PIP5K1A
PIP5K1C = test system: PIP5K1C
PIP5K2B = test system: PIP5K2B
PIP5K2C = test system: T3, PIP5K2C
T3 construct: gene PIP4K2C
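Note: KINOMEscan kinase panel screen.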

Compound | %Inh (PDPK1) | %Inh (PFTAIRE2) | %Inh (PFTK1) | %Inh (PHKG1) | %Inh (PHKG2) | %Inh (PIK3C2B) | %Inh (PIK3C2G) | %Inh (PIK3CA) | %Inh (PIK3CB) | %Inh (PIK3CD) | %Inh (PIK3CG) | %Inh (PIK4CB) | %Inh (PIKFYVE) | %Inh (PIM1) | %Inh (PIM2) | %Inh (PIM3) | %Inh (PIP5K1A) | %Inh (PIP5K1C) | %Inh (PIP5K2B) | %Inh (PIP5K2C)
COc1cc2nccc(Nc3ccc(OCc4ccc(NC(C)=O)cc4)cc3)c2cc1OC.Cl [GW440135] | 22% | 77% | 0% | 0% | 5% | 17% | 0% | 7% | 0% | 0% | 7% | 4% | 0% | 8% | 0% | 0% | 15% | 32% | 22% | 25%
COc1cc(Nc2ccnc3ccc(C(F)(F)F)cc23)cc(OC)c1OC [GW577382] | 32% | 8% | 0% | 3% | 0% | 0% | 0% | 0% | 0% | 0% | 0% | 0% | 0% | 2% | 0% | 0% | 0% | 54% | 10% | 50%
CCCC(=O)Nc1n[nH]c2ncc(-c3cccc4ccccc34)cc12 [SB-642057] | 0% | 23% | 39% | 0% | 2% | 7% | 0% | 13% | 0% | 0% | 10% | 39% | 0% | 10% | 0% | 2% | 0% | 34% | 0% | 13%
Cc1nc(N(C)[C@H]2CN(C(=O)CC#N)CC[C@H]2C)c2cc[nH]c2n1 | 0% | 0% | 0% | 0% | 13% | 0% | 10% | 0% | 0% | 12% | 0% | 0% | 2% | 0% | 0% | 0% | 0% | 0% | 0% | 0%
COc1cccc(C2=C(N(C)c3ccccc3)C(=O)NC2=O)c1 [SB-334865] | 0% | 0% | 20% | 0% | 0% | 0% | 0% | 0% | 0% | 0% | 0% | 0% | 2% | 0% | 0% | 0% | 0% | 70% | 6% | 30%
CCC(=O)c1c(-c2ccccc2)c2cc(Cl)ccc2c(=O)n1Cc1cc(S(C)(=O)=O)n(CC(F)F)n1 | 0% | 0% | 0% | 0% | 7% | 0% | 0% | 0% | 16% | 0% | 0% | 0% | 0% | 0% | 0% | 0% | 2% | 9% | 0% | 0%
COc1ccc(Nc2nccc(N3CCC(NS(=O)(=O)c4ccc(NC(C)=O)cc4)C3)n2)cc1 (stereo not drawn) [GSK1379729] | 9% | 17% | 20% | 18% | 0% | 7% | 6% | 4% | 0% | 27% | 11% | 14% | 11% | 0% | 0% | 0% | 0% | 49% | 9% | 62%
COc1ccc(-n2cnc3c(N)ncnc32)cc1 [SKF-97236] | 12% | 20% | 17% | 0% | 0% | 0% | 27% | 2% | 9% | 0% | 51% | 23% | 0% | 19% | 0% | 0% | 0% | 33% | 6% | 6%
Cn1c(=O)c(F)c(Nc2ccc(I)cc2F)c2c(=O)n(OC[C@H](O)CO)cnc21 | 21% | 2% | 0% | 23% | 0% | 0% | 0% | 0% | 0% | 0% | 0% | 0% | 6% | 5% | 13% | 0% | 11% | 22% | 9% | 12%
Nc1ncnc2c1ncn2-c1ccc(Cl)cc1 [AH2635] | 0% | 0% | 17% | 0% | 0% | 0% | 0% | 0% | 0% | 0% | 47% | 0% | 0% | 0% | 0% | 0% | 17% | 57% | 10% | 23%
O=C(Nc1n[nH]c2nc(-c3ccccc3)c(Br)cc12)C1CC1 [SB-708998] | 20% | 1% | 7% | 0% | 0% | 0% | 9% | 0% | 0% | 3% | 0% | 0% | 0% | 4% | 0% | 0% | 0% | 14% | 33% | 0%
Cc1cc(Nc2nc(-c3cccc(C)n3)nc3ccccc23)ccn1 [GW872411] | 0% | 0% | 10% | 0% | 0% | 0% | 0% | 0% | 0% | 0% | 0% | 0% | 53% | 0% | 0% | 0% | 2% | 0% | 0% | 0%
COc1cc(OC)cc(-c2cc3cnc(N)nc3nc2NC(=O)NC(C)(C)C)c1 | 0% | 0% | 0% | 13% | 0% | 65% | 74% | 0% | 32% | 0% | 5% | 0% | 44% | 0% | 0% | 0% | 37% | 0% | 0% | 0%
FC(F)(F)c1ccc(-c2ncn(CCCN3CCOCC3)c2-c2ccncc2)cc1 [SB-217780] | 0% | 40% | 0% | 1% | 4% | 0% | 0% | 0% | 4% | 0% | 34% | 0% | 0% | 15% | 0% | 13% | 0% | 36% | 0% | 27%
CN(C)c1cc(-c2ccc3c(N)n[nH]c3c2)nc(N)n1 [GSK2219329] | – | 0% | 11% | 0% | 0% | 0% | 0% | 0% | 0% | 0% | 0% | 0% | 0% | 14% | 0% | 0% | 0% | 19% | 0% | 0%
CCc1ccc(-c2ccc3c(c2)-c2nn(C)cc2S(=O)(=O)N3C)cc1 | 23% | 0% | 9% | 0% | 0% | 0% | 0% | 0% | 0% | 0% | 0% | 0% | 16% | 0% | 12% | 0% | 0% | 35% | 0% | 9%
Fc1cccc(CSc2nnc(-c3ccc4c(c3)CCO4)o2)c1 | 0% | 10% | 0% | 1% | 0% | 1% | 17% | 10% | 14% | 0% | 10% | 2% | 7% | 13% | 18% | 9% | 13% | 5% | 34% | 0%
CCC(=O)c1c(-c2ccccc2)c2cc(Cl)ccc2c(=O)n1Cc1cc(C(=O)NC2CC2)n(C)n1 | 0% | 0% | 0% | 0% | 0% | 0% | 37% | 0% | 21% | 14% | 0% | 0% | 25% | 0% | 0% | 11% | 0% | 0% | 32% | 12%
COC(=O)c1c(-c2ccccc2)c2cc(C)ccc2c(=O)n1Cc1ccccc1 | 0% | 0% | 2% | 0% | 15% | 0% | 0% | 0% | 0% | 0% | 0% | 0% | 0% | 2% | 0% | 0% | 13% | 20% | 5% | 1%
Nc1nc(N)c2nc(-c3ccccc3)[nH]c2n1 [SKF-12778] | 14% | 6% | 9% | 0% | 0% | 0% | 68% | 6% | 0% | 21% | 8% | 19% | 12% | 0% | 5% | 0% | 0% | 47% | 8% | 35%
